# CCT chaperon mod: changes cytosolic chaperonin activity; activity change, % (no concentration beside the values), hits read low; AID 651819; purified chaperonin ATPase assay, HTRF ADP detection, 30 min; 360,000 tested, 0.3% active; in the data active means activity change below about -30%
#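 Nucleotide hydrolysis assay: TRiC at 20–40 nM final (set by batch activity) with 10 uM ATP, 30 min at 37 °C, in presence of 76 uM compound. Detection by competitive ADP HTRF, 30 min ambient.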
# Mm-Cpn inhibitor: M. maripaludis TRiC chaperonin inhibition; purified Mm-Cpn ATPase, ADP Transcreener TR-FRET; Potency, µM (series often up to 76.9 µM), for the others: at the highest dose activity, negative = inhibition, usual class: inhibitors; 330,000 tested, 0.031% active; AID 504842; further: potency means the concentration at half of the fitted maximal effect; nearly all actives have a fitted effect of over 80% in size
#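 ATPase turnover read by TR-FRET ADP competition (Eu cryptate antibody/ADP-d2, 665/590 nm): 10uM ATP final, 25nM Mm-CPN final, 30 min 37degC after 10-min compound preincubation, pH 7.4 Tris/KCl/MgCl2/DTT buffer.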
# VDR inhibitor: vitamin D3 receptor (human) inhibition. VDR-SRC2-3 peptide fluorescence polarization, 2 h. P11473. Potency, µM, for inactives: max response, negative = inhibition, most hits filed as inhibitors. 400,000 tested, 0.93% active; further: potency means the concentration at half of the fitted maximal effect
# Target sequence (P11473 whole entry, looked up): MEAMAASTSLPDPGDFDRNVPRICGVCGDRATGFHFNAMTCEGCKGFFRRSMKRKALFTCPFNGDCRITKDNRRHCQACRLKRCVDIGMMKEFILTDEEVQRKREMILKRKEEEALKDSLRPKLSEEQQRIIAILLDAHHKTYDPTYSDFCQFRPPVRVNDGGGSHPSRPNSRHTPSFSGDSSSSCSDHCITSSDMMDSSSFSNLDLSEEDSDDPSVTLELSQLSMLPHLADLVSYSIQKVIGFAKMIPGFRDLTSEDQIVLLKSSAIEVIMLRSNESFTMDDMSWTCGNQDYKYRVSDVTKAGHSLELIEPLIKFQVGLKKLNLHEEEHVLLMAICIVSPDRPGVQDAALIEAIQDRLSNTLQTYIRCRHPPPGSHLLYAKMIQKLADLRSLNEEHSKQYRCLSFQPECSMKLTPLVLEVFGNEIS
#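 Measured by FP: displacement of SRC2-3 coactivator peptide from VDR by library compounds, following a two-hour ambient incubation.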
# Sfp inh: blocks B. subtilis Sfp PPTase activity; Q9F4F7; Biochemical Sfp PPTase activity, qHTS; Potency, µM, for the others: largest response in the series, negative = inhibition, most hits filed as inhibitors; 310,000 tested, 3.5% active;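 further: the enzyme is Sfp with the accession as filed and its product quenches rhodamine fluorescence; potency means the concentration at half of the fitted maximal effect; 0% = enzyme reaction without inhibitor and -100% = no enzyme wells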
#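 Fluorescence-quenching assay with 15 nM Sfp, 5 uM rhodamine-CoA and 12.5 uM BHQ-2-labelled ybbR peptide in pH 7.6 Hepes/MgCl2 buffer. Enzyme was pre-incubated with compound for 15 min at room temperature. Rate was taken from the 30-min fluorescence change (525/598 nm).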
# PLK1 PBD block: blocks phosphopeptide binding to human PLK1 polo-box domain. 360,000 tested, 2.8% active. Potency, µM, inactives show max response, negative = inhibition, actives largely listed as inhibitors. Plk1 PBD binding of FITC phosphopeptide, fluorescence polarization. AID 720504. P53350; further: potency means the concentration at half of the fitted maximal effect; series mostly up to about 57 µM; nearly all actives have a fitted effect of over 65% in size
# G9a block: G9a (human) methyltransferase inhibition; 350,000 tested, 8.8% active; Q96KQ7; G9a H3K9 monomethylation, AlphaScreen, 2 h; AID 504332; Potency, µM (highest dose often 102 µM), without a hit: at the top dose activity, negative = inhibition, hits mostly inhibitors; further: potency means the concentration at half of the fitted maximal effect; nearly all actives have a fitted effect of over 75% in size
# Target sequence (Q96KQ7 913-1193 limits assumed): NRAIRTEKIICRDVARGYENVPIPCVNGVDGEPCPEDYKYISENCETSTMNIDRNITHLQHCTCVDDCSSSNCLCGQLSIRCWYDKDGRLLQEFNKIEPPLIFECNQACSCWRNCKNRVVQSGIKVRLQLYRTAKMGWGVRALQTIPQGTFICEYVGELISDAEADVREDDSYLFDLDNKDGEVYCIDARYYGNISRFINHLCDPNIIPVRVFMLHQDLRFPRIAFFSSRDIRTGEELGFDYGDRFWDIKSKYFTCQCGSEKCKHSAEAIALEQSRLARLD
#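 G9a (20 nM) preincubated 15 min RT with compounds, then 500 nM biotinylated H3K9 peptide and 20 uM SAM added; 2 h RT reaction. Monomethyl-H3K9 product detected by AlphaScreen with anti-H3K9me1 antibody, streptavidin donor and anti-rabbit IgG acceptor beads.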
# The depositor's hits bear a star; ? = inconclusive; . = no result shown; [ ] = another dose, or the depositor's remark. Only some compounds are listed: those with a hit (about 10% of all), similar ones and a draw of the others. Unless noted, the call rests on the fitted dose curve; in most records, active means well fitted curve in the direction sought with a large enough effect; inconclusive means small, poorly fitted or top-dose-only effect, or another doubt; inactive means no such curve, though single readings can be large; an effect the other way counts as inactive or inconclusive. Unless noted, on the % scale 0 is the no-effect control and ±100 the full control effect.
SMILES,CCT chaperon mod,Mm-Cpn inhibitor,VDR inhibitor,Sfp inh,PLK1 PBD block,G9a block
COc1ccc(Nc2nnc(-c3ccncc3)s2)cc1Cl,1,0%,-10%,-6%,-28%,8.9µM*
O=c1c(-c2ccco2)nc2ccccc2n1C(CCc1ccccc1)c1nc2ccccc2[nH]1 (configuration not stated),.,.,.,.,3µM*,.
CC(=O)N1c2ccc(S(=O)(=O)N3CCCCC3)cc2CC1C(=O)Nc1ccc(F)cc1C (configuration not stated),0,-4%,?,15%,27µM*,-20%
CCOC(=O)c1c(NC(=O)Cn2nc(C(F)(F)F)cc2C)sc(C)c1C,0,2%,-10%,14%,27µM*,?
COc1ccccc1NC(=O)Cc1nnc(SCC(=O)Nc2ccccc2F)n1C,1,-2%,?,10%,12µM*,8%[59 µM]
COc1cccc(CN(C(=O)COc2ccccc2[N+](=O)[O-])C2CCS(=O)(=O)C2)c1 (configuration not stated),3,1%,-19%,-10%,24µM*,-5%
O=C(O)c1ccc(/C=N/N2CCN(Cc3ccc(Cl)cc3)CC2)cc1,-3,-3%,-12%,-1%,-1%,.
COc1cccc(NC(=S)N(CCCN2CCCC2)Cc2cccn2Cc2ccc(Cl)cc2)c1,-1,1%,-11%,7%,0%,40µM*
Cc1cc2nc(-c3cc(NC(=O)c4cc5ccccc5o4)ccc3Cl)oc2cc1C,.,.,?,.,.,2%[59 µM]
CCCN(C(=O)c1c(C)oc2ncn(CC(C)C)c(=O)c12)c1ccccc1C,.,.,6%,.,.,-8%[59 µM]
COc1ccc2nc3ccccc3nc2c1N,1,-7%,?,4.5µM*,-21%,1µM*
O=C(CCn1c(=O)oc2ccccc21)NCCCN1CCN(c2ccc(F)cc2)CC1,-1,0%,-6%,7%,0%,2.5µM*
Oc1c(C=Nc2cccc3cccnc23)sc2ccccc12,.,0%,.,-8%,.,?
CCOC(=O)c1ccc(CN(Cc2ccccc2)S(=O)(=O)c2cccc([N+](=O)[O-])c2)cc1,-33*,0%,-3%,9%,-13%,-20%[59 µM]
COc1ccc(CNCc2ccncc2)cc1OC,-65*,-3%,-17%,2%,-9%,-9%
CC(=O)O/C(=C\c1cn(C(C)=O)c2ccccc12)C(=O)O,2,1%,0%,-15%,3%,35µM*
Cc1ccc(S(=O)(=O)NC(C)C(=O)N2CCOCCOCCOCC2)cc1 (configuration not stated),1,0%,-10%,17%,0%,71µM*
Cc1nn(-c2ccccc2)c(N2CCCC2)c1/C=N/Nc1ccc(S(N)(=O)=O)cc1[N+](=O)[O-],-2,0%,-15%,-9%,11%,10µM*
Cc1ccc2c(c1)NC(=O)C(CC(=O)NCc1ccc(F)cc1)O2 (configuration not stated),-1,-3%,1%,-11%,-15%,50µM*
COc1ccc(NC(=O)Cc2coc3cc(C)c(C(C)C)cc23)cc1S(=O)(=O)N1CCOCC1,0,0%,-2%,-1%,7%,10µM*
CCCN1C(C(=O)c2ccccc2)=C(OC(=O)COc2ccc(C)cc2)c2ccccc2S1(=O)=O,.,.,6%,.,.,?
CCOC(=O)c1c(C)[nH]c(C(=O)CSc2nnc(C3CC3)n2N)c1C,-1,-6%,?,-4%,24µM*,?
C=CCn1c(C)cc(C(=O)CSc2nc(N)cc(N)n2)c1C,1,1%,6%,-6%,-12%,32µM*
CCCCOc1ccc(OCCCN2CCOCC2)cc1,3,1%[15.4 µM],15%,-5%,-10%,-37%[2.33 µM]
Cc1c(-c2ccc(Br)cc2)nc2ccccn12,-3,2%,?,3%,-13%,45µM*
SMILES,CCT chaperon mod,Mm-Cpn inhibitor,VDR inhibitor,Sfp inh,PLK1 PBD block,G9a block
N=c1c(S(=O)(=O)c2ccccc2)cc2c(=O)n3ccccc3nc2n1C1CCCCC1,-1,.,-26%,.,21µM*,.
Cc1cccc(NC(=O)C2CCCN(S(=O)(=O)c3ccc(Br)s3)C2)c1 (configuration not stated),.,.,-13%,.,.,1%[59 µM]
Cc1nc(-c2coc3c(O)c(O)ccc3c2=O)cs1,.,.,-10%,?,.,.
CC(=O)C1=C(O)C(=O)N(Cc2ccccc2)C1c1ccc(N(C)C)cc1 (configuration not stated),-1,-1%,2%,9%,-18%,.
O=C(O)c1ccc(CCCc2ccccc2)cc1,0,.,0%,.,-9%,.
COc1ccc(-n2c(SC)nc3sc4c(c3c2=O)CCN(C)C4)cc1,0,-3%,-1%,-6%,-13%,?
COc1ccccc1C1Nc2c(sc3nc(C)cc(C)c23)C(=O)N1c1ccccc1 (configuration not stated),.,.,6%,.,.,13%[59 µM]
Cc1cc(C(=O)OCC(=O)NC2CCCCC2C)c2ccccc2n1 (configuration not stated),0,-4%,-7%,.,-11%,.
COc1ccc(OC)c(S(=O)(=O)NCC(c2cccs2)S(=O)(=O)c2ccc(F)cc2)c1 (configuration not stated),.,.,-10%,.,.,9%[59 µM]
O=C(NNc1ccccc1)OCc1ccccc1,1,.,.,.,-9%,.
CCc1ccccc1N(c1nc(-c2ccc(OC)c(OC)c2)no1)c1nc(-c2ccc(OC)c(OC)c2)no1,.,.,-5%,.,.,-3%[59 µM]
COCc1ccc(C(=O)N2CCCC(Nc3ccc(C(C)C)cc3)C2)s1 (configuration not stated),1,-1%,-6%,3%,-4%,6%
C=C/C(=C\C)C[C@@H](CC(=O)N[C@@H](CCC(=O)O)CC(=O)O)NC(=O)[C@@H]1CNCC[C@H]1NC(=O)C[C@@H](NC(=O)C[C@H](Cc1ccccc1)NC(=O)[C@@H]1CCCC[C@H]1N)C(C)C,.,.,12%,-24%,.,.
Cc1cc(C)n(-c2nc3ccccc3nc2Nc2ccc3c(c2)OCO3)n1,1,0%,4%,7%,2%,42%[59 µM]
CC(C)n1nc(C(=O)NNC(=O)c2ccc(OC(F)F)cc2)c2ccccc2c1=O,-1,2%,1%,.,0%,3.2µM*
Cc1cc(C)nc(N/N=C/c2ccc(Cl)cc2)n1,-2,2%,-3%,?,-6%,45µM*
COc1cc(C(=O)Nc2nnc(SCC(=O)NCC3CCCO3)s2)cc(OC)c1OC (configuration not stated),-5,-1%,-8%,10%,1%,71µM*
COc1ccccc1OCC(=O)NCc1ccco1,-3,1%,4%,4%,-9%,56µM*
Cc1oc2ncn(C)c(=O)c2c1C(=O)NCCCN1CCCC(C)C1 (configuration not stated),.,.,5%,.,.,-3%[59 µM]
Cc1cc(/C=c2/sc3nc4ccccc4n3c2=O)c(C)n1-c1ccccn1,-1,0%,-5%,-23%,-8%,?
CCc1c2c(nc3ccc(OC)cc13)OC(C)C2 (configuration not stated),.,.,.,4%,.,.
CCOC(=O)Cc1csc(NC(=O)CCSc2ccccc2)n1,-2,-3%,8%,12%,-7%,50µM*
c1ccc(-c2nn3c(-c4ccco4)nnc3s2)nc1,0,0%,8%,6%,-7%,40µM*

# Screening results: PubChem, National Center for Advancing Translational Sciences (NCATS)
